Screening data from PubChem.
BJeLR lethal: MLPCN primary cell-based screen for lethality selective to Ras in HRASV12 cells; BJeLR (HRASV12) viability, CellTiter-Glo ATP luminescence, 48 h; inhibition, % (test concentration not listed); actives 0.17% (n = 300,000); AID 1554, 2009; in the data active = inhibition above about 50%; inconclusive = no clear call, values can overlap the other calls
ugtP null kill: growth inhibition of ugtP-null S. aureus, primary screen, RN4220 ugtP deletion, OD600. growth inhibition, % (concentration not given with the values). 16 h. AID 1259309, 2017. actives 0.54% (n = 330,000); in the data active = growth inhibition above about 68%;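 also: plate controls were untreated wells for no effect and antibiotic for full effect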
Sa RN4220 lethal: growth inhibition of S. aureus RN4220, primary screen, OD600; actives 0.33% (n = 330,000); AID 1259311, 2017; 16 h; inhibition, % (test concentration not listed); in the data active = inhibition above about 85%;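 also: plate controls were untreated cells for no effect and reference antibiotic for full effect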
Y pestis TopoI: Yersinia pestis topoisomerase I inhibitors, primary screen, biochemical, cleavage product accumulation, plate reader, single point; DNA topoisomerase I (Yersinia pestis CO92); Y. pestis Topo-I cleavage product accumulation; activity, % at 10 µM; actives 0.064% (n = 360,000); in the data active = activity above about 50%, passing the limit was not always enough; inconclusive = no clear call, values can overlap the other calls
PrP UTR inh: inhibition of PrP 5' UTR reporter expression; cell-based PrP 5' UTR mRNA reporter, plate reader; inhibition, % (test concentration not listed); actives 0.35% (n = 340,000); AID 488862, 2010; in the data active = inhibition above about 52%; also: 0 = median of the neutral control wells
PfHsp40 rescue: rescue of yeast from PfHsp40 toxicity, primary screen, S. cerevisiae, ATP luminescence; S. cerevisiae expressing PfHsp40, growth rescue; actives 0.68% (n = 340,000); growth rescue, % at 12.5 µM; AID 504582, 2011; in the data active = growth rescue above about 28%, passing the limit was not always enough; inconclusive = no clear call, values can overlap the other calls;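 also: yeast W303a lacking pdr1 and pdr3 grown in galactose medium; growth measured after three days at 30 °C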
* hit, by the source's call; ? = inconclusive; . = no result given. This is a sample that favours compounds with a hit; in the whole collection about 1.4% have one here.

SMILES	BJeLR lethal	ugtP null kill	Sa RN4220 lethal	Y pestis TopoI	PrP UTR inh	PfHsp40 rescue
Fc1ccc(-c2cc(C(F)(F)C(F)F)[nH]n2)cc1	0.0	85.9*	-0.9	-4.8	.	.
COC(=O)C1=C(c2ccc3ccccc3c2)CC2CCC1N2C(=O)N1CCCCC1 (stereo not drawn)	.	1.0	2.2	.	.	.
CC(=O)Nc1ccc(NC(=O)C(C)OC(=O)c2ccc(OCc3c(C)noc3C)cc2)cc1 (stereo not drawn)	-6.2	2.5	2.8	18.4	-16.0	0.5
C=CC[C@@H](Cc1ccc(F)cc1)C(=O)OC[C@H]1CCCN1C(=O)[C@@H](CC=C)CC(=O)N[C@@H](CO)Cc1ccccc1	.	-10.6	0.5	22.9	-6.0	32.4*
Oc1ccc2c3c1OC1c4oc5ccccc5c4C[C@@]4(O)C(C2)N(CC2CC2)CC[C@]314 (stereo partly drawn)	.	3.6	4.1	.	.	.
COc1ccc2c(c1)C[C@]1(C)c3ccccc3C(=O)N(Cc3ccccc3)C21 (stereo partly drawn)	.	-3.5	-1.7	.	.	.
N#C/C(=C\c1ccccc1[N+](=O)[O-])C(=O)NCc1ccccc1	2.2	-2.6	0.2	-6.1	-11.7	-1.4
S=C(NNc1ccc2ccccc2c1)NC1CCCCC1	8.8	13.0	1.7	1.9	-24.6	244.0*
COc1cc2nc(N3CCNCC3)nc(N)c2cc1OC	2.8	9.7	7.8	-4.7	-21.4	185.8*
CSC(=S)N/N=C/c1ccccc1	-4.3	.	.	-2.3	-13.9	257.1*
O=c1cc(CO)oc(C(Nc2ccccn2)c2ccc(C(F)(F)F)cc2)c1O (stereo not drawn)	16.7	2.7	4.6	3.0	-9.6	127.8*
O=C(NC(c1ccccc1)C1CC1C(=O)NCc1ccccn1)OCc1ccccc1 (stereo not drawn)	.	1.0	3.9	.	.	.
O=C(NCc1cccnc1)c1ccc(NC(=O)c2ccc(Br)cc2)cc1	78.3*	-4.0	1.4	-0.4	-9.8	-2.1
CC(=NNC(=S)N1CCCC1)c1ccccn1	.	.	.	2.9	.	.
COC(=O)c1ccc2c(c1O)C(=O)c1ccccc1C2=O	-3.0	97.1*	96.9*	-17.1	-24.4	342.3*
COC(=O)c1nc(-c2ccc3c(n2)C(=O)C(N)=C(OC)C3=O)c(N)c(-c2ccc(OC)c(OC)c2O)c1C	64.4*	12.8	21.7	-5.5	47.7	-0.2
COc1ccc(-n2ncc(S(=O)(=O)c3ccccc3)c2-c2ccc(Cl)cc2)cc1	4.4	12.9	16.0	15.3	-16.8	1.4
COC(=O)C1=C(c2ccc(Cl)c(C(F)(F)F)c2)CC2CCC1N2C(=O)N1CCOCC1 (stereo not drawn)	.	-4.6	9.5	.	.	.
COc1cccc(-n2nnnc2SCC(=O)Nc2ccccc2OC)c1	1.3	4.0	4.5	22.0	-11.1	0.3
O=C1C2C3C=CC(C3)C2C(=O)N1CNc1ccccn1 (stereo not drawn)	-3.4	2.0	4.6	-5.1	-22.2	43.6*
CCOC(=O)/C(=C\c1cccnc1)C(=O)c1cc(C(C)=O)c(Nc2ccccc2)s1	52.5*	-3.5	9.0	11.2	-21.0	-0.2
CCN1C(=O)NC(c2cccc(C(F)(F)F)c2)C(C(C)=O)C1C (stereo not drawn)	.	6.7	5.3	.	.	.
COc1ccc(CN(C)Cc2cc(=O)oc3cc(C)c(C(C)C)cc23)cc1OC	-15.4	15.8	1.8	23.2	-11.0	0.3
CCN1C(=O)C2C(c3ccc(-c4cccc(Cl)c4)cc3)N[C@@](Cc3ccccc3)(C(=O)OC)C2C1=O (stereo partly drawn)	.	-35.4	-0.7	.	.	.
COc1cc(SC#N)ccc1N=Cc1c(C)[nH]n(-c2ccc(C)cc2C)c1=O	9.7	-4.2	-15.6	1.2	-9.8	38.2*
SMILES	BJeLR lethal	ugtP null kill	Sa RN4220 lethal	Y pestis TopoI	PrP UTR inh	PfHsp40 rescue
CC(=O)Nc1ccc(Nc2cc(C(C)C)nc3c(-c4ccccc4)c(C)nn23)cc1	11.3	-23.8	-9.1	24.9	-15.1	97.0*
Cc1nc2ccc(C(=O)Nc3ccccc3Cl)cc2s1	8.9	5.8	5.1	-3.1	-45.5	76.6*
CCC(C)C(C(=O)N1CCN(C(=O)OC(C)(C)C)CC1)n1cc(CCCCNC(=O)OC(C)(C)C)nn1 (stereo not drawn)	.	-2.3	3.7	.	.	.
CCC(=O)Nc1ccc(NC(=S)NC(=O)Cc2ccccc2)cc1	2.3	63.4	6.0	2.1	-27.9	0.7
Cc1ccc(CSc2nc3ccsc3c(=O)n2Cc2ccccn2)cc1	4.6	86.9*	-9.8	?	-27.8	-0.6
COc1ccccc1C1CC(=O)Nc2cc3c(cc21)OCCO3 (stereo not drawn)	47.2	-7.7	7.2	0.5	10.3	0.7
CC1CN(C(C)CO)C(=O)c2cccc(NS(=O)(=O)c3ccccc3)c2OC1CN(C)CC1CC1 (stereo not drawn)	.	0.7	3.3	.	.	.
CCCCCCCC(=O)N1CCN(c2cc3c(cc2F)c(=O)c(C(=O)O)cn3CC)CC1	-1.2	99.2*	95.4*	4.5	-14.6	0.2
Cc1noc(C)c1NC(=O)Nc1ccc2c(c1)CC(=O)N(C(C)CO)CC(C)C(CN(C)C(=O)Nc1cccc3ccccc13)O2 (stereo not drawn)	.	1.1	2.8	.	.	.
CN1CCN(c2nc(-c3ccccc3)cc(C(F)(F)F)n2)CC1	-4.8	28.0	4.5	6.0	-5.9	0.0
O=C(Nc1ccc(Cl)cc1)c1nc[nH]c1C(=O)NCCN(CCNC(=O)c1[nH]cnc1C(=O)Nc1ccc(Cl)cc1)CCNC(=O)c1[nH]cnc1C(=O)Nc1ccc(Cl)cc1	.	.	.	63.9*	-10.6	-1.7
Cc1ccc(N2C(=O)N3C(c4ccc(F)cc4)C4C(=O)N(C5CCCCC5)C(=O)C4[C@]3(C)C2=O)cc1 (stereo partly drawn)	.	-0.3	4.3	.	.	.
CCC(=O)Nc1cccc(C2=NOC3(C2)CC(C(N)=O)N(C(=O)CC(c2ccccc2)c2ccccc2)C3)c1 (stereo not drawn)	.	-1.7	2.2	.	.	.
O=C(Nc1ccc(Br)c(C(F)(F)F)c1)c1ccc(C(F)(F)F)cc1	8.0	99.0*	100.5*	-19.6	.	.
CCN1C(=O)C2C(c3ccc(SC4CCCCC4)c(OC)c3)N3CCCC[C@@]3(C(=O)OC)C2C1=O (stereo partly drawn)	.	1.8	-3.3	.	.	.
CCC1(CC)C(=O)C2=C3C(CC(C(=O)OC)=CC(C(=O)OC)C31)C1C(=O)N(CC(=O)OC)C(=O)C1C2C (stereo not drawn)	.	-6.8	3.6	.	.	.
O=C(Cc1ccccc1)Nc1ccc(NC(=S)NC(=O)c2ccccc2)cc1	-7.9	84.0*	-0.5	19.9	-19.1	-0.5
CCn1cc(C(=O)O)c(=O)c2cc(F)c(N3CCNCC3)cc21	5.9	.	.	-3.8	12.4	16.1
Brc1ccc(CSc2nnc(Cc3c[nH]c4ccccc34)o2)cc1	-6.1	42.2	8.4	9.8	-12.4	36.9*
C#CCOC1CC(n2cnc3c(NC(=O)c4ccccc4)ncnc32)OC1CO (stereo not drawn)	.	2.9	7.5	.	.	.
CCC1=C2CCC3C(=O)N(c4ccccc4)C(=O)C3C2[C@@]2(C)C(=NCC3CC3)OC(=O)N2C1=O (stereo partly drawn)	.	-0.1	4.9	.	.	.
